Measured values published in PubChem BioAssay (Tox21).
Records with an inconclusive call do not appear. Calls of active or inactive are those of the source. Unless noted, the call rests on the fitted dose curve; in most records, active means well fitted curve in the direction sought with a large enough effect in the repeat runs; inconclusive means weak or mixed curves; inactive means no such curve, though single readings can be large; an effect the other way counts as inactive or inconclusive.

Legend:
[1] = qHTS assay to identify small molecule agonists of H2AX - cell viability counter screen (AID 1224847; calls by dose curve; further: nearly all actives have a fitted effect of over 30% in size; further: potency means the concentration at half of the fitted maximal effect;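 on activity change, negative = cytotoxicity: wild-type CHO-K1 cells; top concentration of the series differs between compounds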)
Summary of the method: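 Counter-screen for viability: CellTiter-Glo ATP luminescence read after 3 h compound treatment (15-point titration, 0.76% DMSO final) of CHO-K1 cells at 37C, with 30 min room-temperature reagent incubation.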

[2] = qHTS assay to identify small molecule antagonists of the estrogen related receptor (ERR) signaling pathway from Tox21 library (AID 1224848); further: nearly all actives have a fitted effect of over 50% in size; further: potency means the concentration at half of the fitted maximal effect
Summary of the method: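 Tox21 10K compounds in DMSO tested for ERR pathway antagonism in NTP's ERR cell line; 18 h, 37 C exposure; ONE-Glo luminescence.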

[3] = qHTS assay to identify small molecule agonists of the estrogen related receptor (ERR) signaling pathway from Tox21 library (AID 1224849; calls by dose curve; further: nearly all actives have a fitted effect of over 15% in size); settings: ERR reporter cell line, ONE-Glo luciferase, 18 h; at 92.4 µM (top of the series) unless noted
Summary of the method: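 Quantitative HTS in agonist format: NTP ERR cell line, compounds transferred in DMSO after 6 h plating, 18 h incubation at 37 C, ONE-Glo luminescence endpoint.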

[4] = qHTS RealTime-Glo MT Cell Viability Assay in HepG2 cells - 24 hour (AID 1224867); further: nearly all actives have a fitted effect of over 50% in size; further: potency means the concentration at half of the fitted maximal effect
Summary of the method: (§1)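 Viability was tracked continuously by NanoLuc luminescence from prosubstrate reduced by living HepG2 cells, at successive time points over 40 h of compound exposure. Cells with reagent were preincubated 5 h at 37 °C before compound addition.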

[5] = A CellTox Green Cytotoxicity Assay to monitor cytotoxicity in HEK293 cells - 0 hour (AID 1224869); further: nearly all actives have a fitted effect of over 50% in size
Summary of the method: (§2)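 Dead-cell fluorescence measured kinetically: asymmetric cyanine dye, HEK293, 600 cells/well, 5 h settle, 23 nL cpd/DMSO, 37 C, reads 0–40 h every 8 h.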

[6] = qHTS RealTime-Glo MT Cell Viability Assay in HepG2 cells - 40 hour (AID 1224870); further: nearly all actives have a fitted effect of over 50% in size; further: potency means the concentration at half of the fitted maximal effect
Summary of the method: (§3)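 HepG2 cells mixed with RealTime-Glo MT reagents (NanoLuc plus cell-permeant prosubstrate) were seeded at 600 cells/well, incubated 5 h at 37 C/5% CO2, then pinned with compounds in DMSO; nonlytic luminescence tracked viability during 40 h treatment.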

[7] = qHTS RealTime-Glo MT Cell Viability Assay in HEK293 cells - 16 hour (AID 1224872); further: nearly all actives have a fitted effect of over 50% in size; further: potency means the concentration at half of the fitted maximal effect; on activity change, negative = cytotoxicity: top concentration of the series differs between compounds
Summary of the method: (§4)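 Viability tracked continuously by luminescence as live cells reduce a prosubstrate for NanoLuc; HEK293 cells preincubated 5 h, compound-treated at 37 C, and read at 0, 8, 16, 24, 32 and 40 h.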

[8] = qHTS RealTime-Glo MT Cell Viability Assay in HepG2 cells - 8 hour (AID 1224873); further: nearly all actives have a fitted effect of over 55% in size; further: potency means the concentration at half of the fitted maximal effect
Summary of the method: as §3

[9] = qHTS RealTime-Glo MT Cell Viability Assay in HEK293 cells - 40 hour (AID 1224874); settings: RealTime-Glo luminescence; max response: stronger effect = lower value; further: nearly all actives have a fitted effect of over 50% in size; further: potency means the concentration at half of the fitted maximal effect
Summary of the method: (§5)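 600 HEK293 cells per well, dispensed already mixed with RealTime-Glo MT reagents. Compound dosing came 5 h later. The same wells were read for luminescence at 0, 8, 16, 24, 32 and 40 h of exposure at 37 C.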

[10] = A CellTox Green Cytotoxicity Assay to monitor cytotoxicity in HepG2 cells - 16 hour (AID 1224876); further: nearly all actives have a fitted effect of over 45% in size; further: potency means the concentration at half of the fitted maximal effect
Summary of the method: (§6)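 First, HepG2 cells (600/well) mixed with reagent were plated; second, after 5 h at 37 C they received compounds via pintool; third, fluorescence was measured at 0 h through 40 h at 8 h intervals.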

[11] = qHTS RealTime-Glo MT Cell Viability Assay in HepG2 cells - 32 hour (AID 1224877); further: nearly all actives have a fitted effect of over 55% in size; further: potency means the concentration at half of the fitted maximal effect
Summary of the method: as §1

[12] = A CellTox Green Cytotoxicity Assay to monitor cytotoxicity in HepG2 cells - 24 hour (AID 1224878); further: nearly all actives have a fitted effect of over 45% in size; further: potency means the concentration at half of the fitted maximal effect
Summary of the method: as §6

[13] = A CellTox Green Cytotoxicity Assay to monitor cytotoxicity in HepG2 cells - 40 hour (AID 1224879); further: nearly all actives have a fitted effect of over 40% in size; further: potency means the concentration at half of the fitted maximal effect
Summary of the method: as §6

[14] = qHTS RealTime-Glo MT Cell Viability Assay in HEK293 cells - 0 hour (AID 1224880); further: top concentration of the series differs between compounds; nearly all actives have a fitted effect of over 45% in size
Summary of the method: as §5

[15] = A CellTox Green Cytotoxicity Assay to monitor cytotoxicity in HepG2 cells - 0 hour (AID 1224882); further: nearly all actives have a fitted effect of over 35% in size
Summary of the method: as §6

[16] = A CellTox Green Cytotoxicity Assay to monitor cytotoxicity in HepG2 cells - 32 hour (AID 1224883); further: nearly all actives have a fitted effect of over 50% in size; further: potency means the concentration at half of the fitted maximal effect
Summary of the method: as §6

[17] = A CellTox Green Cytotoxicity Assay to monitor cytotoxicity in HEK293 cells - 40 hour (AID 1224871); further: nearly all actives have a fitted effect of over 45% in size; further: potency means the concentration at half of the fitted maximal effect
Summary of the method: as §2

[18] = A CellTox Green Cytotoxicity Assay to monitor cytotoxicity in HEK293 cells - 24 hour (AID 1224875); further: nearly all actives have a fitted effect of over 45% in size; further: potency means the concentration at half of the fitted maximal effect
Summary of the method: as §2

[19] = A CellTox Green Cytotoxicity Assay to monitor cytotoxicity in HEK293 cells - 32 hour (AID 1224881); further: nearly all actives have a fitted effect of over 40% in size; further: potency means the concentration at half of the fitted maximal effect
Summary of the method: as §2

[20] = qHTS RealTime-Glo MT Cell Viability Assay in HEK293 cells - 32 hour (AID 1224868); further: nearly all actives have a fitted effect of over 50% in size; further: potency means the concentration at half of the fitted maximal effect; on activity change, negative = cytotoxic: top concentration of the series differs between compounds
Summary of the method: as §4
On the % scale 0 is the no-effect control and ±100 the full control effect.

O=C1C=CC(=O)N1c1cccc(N2C(=O)C=CC2=O)c1
active: Potency [1] 45 µM | Potency [2] 68.6 µM | Potency [4] 15.5 µM | Potency [6] 17.4 µM | Potency [7] 12.3 µM | Potency [8] 21.9 µM | Potency [9] 9.77 µM | Potency [10] 13.8 µM | Potency [11] 15.5 µM | Potency [12] 12.3 µM | Potency [13] 12.3 µM | Potency [16] 11 µM
inactive: activity change, positive = activation [3] -72.9% | Potency [5] | Potency [14] | Potency [15]

Nc1c(Br)cc([N+](=O)[O-])cc1Br
inactive: Potency [1] | activity change, positive = activation [3] -20.8% | Potency [4] | Potency [5] | Potency [6] | Potency [17] | Potency [8] | max response [9] -23.8% | Potency [18] | Potency [10] | Potency [11] | Potency [13] | Potency [14] | Potency [19] | Potency [15] | Potency [16]

Oc1ccc2c(c1)CCC2
inactive: Potency [1] | Potency [2] | activity change, positive = activation [3] 7.55% | Potency [4] | Potency [5] | Potency [6] | Potency [7] | Potency [8] | max response [9] -3.07% | Potency [18] | Potency [10] | Potency [11] | Potency [12] | Potency [13] | Potency [14] | Potency [15] | Potency [16]

Cc1ccc2n[nH]nc2c1
inactive: Potency [1] | Potency [2] | activity change, positive = activation [3] 4.26% | Potency [4] | Potency [5] | Potency [6] | Potency [7] | Potency [8] | max response [9] -0.793% | Potency [18] | Potency [10] | Potency [13] | Potency [14] | Potency [19] | Potency [15] | Potency [16]

Clc1nc(C(Cl)(Cl)Cl)c(Cl)c(Cl)c1Cl
active: Potency [6] 54.9 µM | Potency [9] 0.011 µM | Potency [12] 43.6 µM | Potency [13] 43.6 µM | Potency [16] 43.6 µM
inactive: Potency [1] | activity change, positive = activation [3] -54% | Potency [5] | Potency [8] | Potency [10] | Potency [14] | Potency [15]

c1ccc2occc2c1
inactive: Potency [1] | Potency [2] | activity change, positive = activation [3] 3.98% | Potency [4] | Potency [5] | Potency [6] | Potency [7] | Potency [8] | max response [9] 2.38% | Potency [18] | Potency [10] | Potency [11] | Potency [12] | Potency [13] | Potency [14] | Potency [19] | Potency [15] | Potency [16]

O=[N+]([O-])c1ccc(O)c2ncccc12
active: Potency [2] 5.31 µM | Potency [17] 9.52 µM | Potency [9] 9.52 µM | Potency [13] 4.25 µM
inactive: Potency [1] | activity change, positive = activation [3] -55.9% [at 42.5 µM] | Potency [4] | Potency [5] | Potency [6] | Potency [18] | Potency [11] | Potency [12] | Potency [14] | Potency [19]

Cc1cc(Br)ccc1NC(=O)CCl
inactive: Potency [1] | activity change, positive = activation [3] -79.8% | Potency [5] | Potency [18] | Potency [10] | Potency [14] | Potency [15]
active: Potency [2] 15.4 µM | Potency [20] 24.5 µM | Potency [6] 43.6 µM | Potency [9] 19.5 µM

Brc1cc(Br)cc(Br)c1
inactive: Potency [1] | Potency [2] | Potency [4] | Potency [20] | Potency [5] | Potency [6] | Potency [17] | Potency [7] | Potency [8] | max response [9] 0.239% | Potency [18] | Potency [10] | Potency [11] | Potency [12] | Potency [13] | Potency [14] | Potency [19] | Potency [15] | Potency [16]

CN(C)CCOc1ccc(/C(=C(/CCCl)c2ccccc2)c2ccccc2)cc1
active: Potency [1] 94.3 µM | Potency [2] 51 µM | Potency [4] 40.9 µM | Potency [6] 40.9 µM | Potency [17] 45.8 µM | Potency [8] 36.4 µM | Potency [9] 40.9 µM | Potency [18] 45.8 µM | Potency [10] 32.5 µM | Potency [11] 40.9 µM | Potency [12] 32.5 µM | Potency [13] 32.5 µM | Potency [19] 40.9 µM | Potency [16] 32.5 µM
inactive: activity change, positive = activation [3] -52.6% | Potency [5] | Potency [14] | Potency [15]

CCCCNc1ccc(NCCCC)c2c1C(=O)c1ccccc1C2=O
inactive: activity change, negative = cytotoxicity [1] -12.2% [at 31.6 µM] | activity change, negative = cytotoxicity [4] -2.93% [at 15.8 µM] | activity change, negative = cytotoxic [20] 1.33% [at 15.8 µM] | cytotoxicity [5] 1.41% [at 15.8 µM] | activity change, negative = cytotoxic [6] -5.13% [at 15.8 µM] | cytotoxicity increase [17] -1.5% [at 15.8 µM] | viability change, negative = cytotoxic [8] 0.0909% [at 15.8 µM] | max response [9] -1.48% | activity change [18] 0.143% [at 15.8 µM, stronger effect = higher value] | cytotoxicity increase [10] -0.637% [at 15.8 µM] | activity change, negative = cytotoxic [11] -3.72% [at 15.8 µM] | cytotoxicity [12] -4.17% [at 15.8 µM] | cytotoxicity increase [13] -3.23% [at 15.8 µM] | activity change, negative = cytotoxicity [14] -4.14% [at 15.8 µM] | cytotoxicity increase [19] -0.0716% [at 15.8 µM] | cytotoxicity [15] 3.56% [at 15.8 µM] | cytotoxicity increase [16] -3.73% [at 15.8 µM]

c1ccc(-c2nc3ccccc3[nH]2)cc1
inactive: Potency [4] | Potency [5] | Potency [6] | Potency [17] | Potency [8] | Potency [18] | Potency [10] | Potency [11] | Potency [12] | Potency [13] | Potency [14] | Potency [15] | Potency [16]
active: Potency [1] 89.8 µM | Potency [20] 34.7 µM | Potency [7] 21.9 µM | Potency [9] 21.9 µM

C=C(C)C1CCC(C)CC1O (configuration not stated)
inactive: Potency [1] | Potency [4] | Potency [20] | Potency [5] | Potency [6] | Potency [17] | Potency [8] | max response [9] 5.16% | Potency [18] | Potency [10] | Potency [12] | Potency [13] | Potency [14] | Potency [19] | Potency [15] | Potency [16]
